# From PubChem BioAssay (NCI)
# Compounds without any hit were thinned out: in the full panel of roughly 83,000, 20% have a hit.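 Note: values are percent growth. 100 is the growth of untreated cells, values between 100 and 0 indicate rising inhibition; between -100 and 0 indicates cell death.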 Values without a mark were called inactive. Calls of active or inactive are those of the source. The calls were made as follows: active = growth percent below 10; inactive = the rest.
# Legend:
# Test in all cases: NCI-60 one-dose screen, 48 h (100 = growth as untreated, 0 = no growth, -100 = all killed)
# [1] = test system: DU-145 prostate; conditions: 10 µM
# [2] = test system: K-562 leukemia; conditions: 10 µM
# [3] = test system: MALME-3M melanoma; conditions: 10 µM
# [4] = test system: MDA-MB-231 breast; conditions: 10 µM
# [5] = test system: RXF 393 renal; conditions: 10 µM
# [6] = test system: SF-268 CNS; conditions: 10 µM
# [7] = test system: SF-295 CNS; conditions: 10 µM
# [8] = test system: SF-539 CNS; conditions: 10 µM
# [9] = test system: UACC-257 melanoma; conditions: 10 µM
# [10] = test system: M14 melanoma; conditions: 10 µM
# [11] = test system: HCT-15 colon; conditions: 10 µM
# [12] = test system: HT29 colon; conditions: 10 µM
# [13] = test system: SNB-75 CNS; conditions: 10 µM
# [14] = test system: SNB-19 CNS; conditions: 10 µM
# [15] = test system: U251 CNS; conditions: 10 µM
# [16] = test system: PC-3 prostate; conditions: 10 µM
# [17] = test system: SK-MEL-5 melanoma; conditions: 10 µM
# [18] = test system: UACC-62 melanoma; conditions: 10 µM unless noted
# [19] = test system: LOX IMVI melanoma; conditions: 10 µM
# [20] = test system: SK-MEL-28 melanoma; conditions: 10 µM
SMILES,growth [1] [%],growth [2] [%],growth [3] [%],growth [4] [%],growth [5],growth [6] [%],growth [7] [%],growth [8] [%],growth [9] [%],growth [10] [%],growth [11] [%],growth [12],growth [13] [%],growth [14] [%],growth [15] [%],growth [16] [%],growth [17] [%],growth [18],growth [19] [%],growth [20]
CCCCC(CC)COC(C)=O (stereo unspecified),106,95.1,96.4,106,117%,96.6,99.3,92.1,104,102,109,111%,91.2,106,99.6,97,105,103%,97.4,108%
CN1C(=O)CN2CCc3ccccc3C2c2cc(Cl)ccc21 (stereo unspecified),119,92.6,94.3,93.6,93.7%,103,105,89.4,112,97.2,89.7,108%,96.1,96.7,103,94.7,91.5,78.7%,94.7,-89.5% (active)
Cc1c(C(=O)O)c(=O)n(-c2ccccc2)n1C,118,108,163,118,119%,119,91.4,119,93.8,104,107,112%,109,111,115,101,113,108%,99.5,122%
Oc1ccc(O)cc1,105,98.1,102,109,135%,106,114,90.1,97.8,108,101,97.7%,102,115,99.1,89.2,–,103%,92.6,112%
Cc1ccc(/C(C#N)=C/c2ccc3c(c2)OCO3)cc1,98.1,32.4,84.3,73.3,75.3%,87.7,110,91.1,87.1,75.2,69.5,37.1%,67.8,88.4,63.2,81.9,58.6,73.5%,74.9,81.4%
O=c1[nH]cc(Cl)cc1O,96.8,48,91.2,77.8,107%,79,82.4,96,92.3,86.6,64.4,97.3%,93.1,105,88.6,82.2,86.6,40.5%,–,105%
CC1(C)/C(=C\CO)C2CCC1C2 (stereo unspecified),120,105,103,112,113%,111,120,109,132,103,105,109%,93.2,106,105,95,102,–,107,115%
O=C(NC1CCCCC1)OCc1c(COC(=O)NC2CCCCC2)c(-c2ccc(Cl)c(Cl)c2)n2c1CCC2,20.2,10.5,31.8,42.3,-13.6% (active),29.2,24.7,20.1,66.2,21.6,33.6,26.7%,15.7,44.5,29.4,55.1,41.6,9.04% (active),13.3,75.6%
COC(=O)c1cccnc1,107,113,112,100,105%,95.4,110,91.1,90.4,93.9,103,101%,88.2,95.3,99.4,95.2,96.4,90.8%,–,103%
O=[N+]([O-])c1cccc(N=Nc2ccc(O)cc2O)c1,95.2,17.7,65.8,76.5,83.5%,83.4,95.7,89.7,72.5,97,48,86.2%,69.7,78.2,63.7,58.5,74.2,–,–,99.1%
CC(=O)c1c[nH]c2ccccc12,124,103,95.2,114,104%,113,100,105,104,102,101,118%,88.1,105,95.7,86.1,103,–,102,103%
COC(=O)c1cccc(Br)c1,111,121,111,111,146%,108,102,98.7,112,101,101,115%,96.5,107,109,86.4,106,97.2%,108,118%
C=CCNC(=O)c1ccc(OC)cc1,124,105,117,104,111%,126,115,100,97.6,100,108,129%,117,92.1,101,104,103,–,111,144%
CC1SC(N)=NC1=O (stereo unspecified),117,112,108,112,120%,110,102,106,110,103,114,128%,103,109,113,106,113,100%,104,112%
C=CC(O)CCC (stereo unspecified),112,104,106,106,121%,107,91.1,102,90.3,106,98,99.7%,95.7,100,92.8,90,107,–,98.6,98.3%
OC(c1ccccn1)C(O)c1ccccn1 (stereo unspecified),115,96.8,122,108,123%,102,118,102,102,103,97.6,106%,89.9,99.3,109,102,106,95.6%,96,113%
CNC(=O)c1ccccc1CC1(O)c2ccccc2Oc2ccccc21,61.3,22,29.9,66.3,61.3%,57.7,36.8,56.5,58,42.2,44.6,7.73% (active),58.3,93,47.8,35.3,41.9,43.6%,57.9,63.8%
